# Several values for one entry are separate records, joined by “and”; a condition that tells them apart may be missing. Equal values may be shown once. Inconclusive results are not listed. A number with no mark means an inactive call. Activity calls are given as the source filed them. Unless noted, the call rests on the fitted dose curve; in most records, active means well fitted curve in the direction sought with a large enough effect; inconclusive means small, poorly fitted or top-dose-only effect, or another doubt; inactive means no such curve, though single readings can be large; an effect the other way counts as inactive or inconclusive.
# Tested on: not listed separately
# Experiment: Counterscreen qHTS for small molecule stabilizers of the endoplasmic reticulum resident proteome: GLuc-NoTag assay (AID 1508627); further: potency means the concentration at half of the fitted maximal effect;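 on activity change, negative = inhibition: SH-SY5Y cells given compound then 100 nM thapsigargin to empty ER calcium; 0% = thapsigargin alone and -100% = DMSO vehicle control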
# Conditions: Gaussia luciferase NoTag secretion counterscreen, luminescence, thapsigargin 100 nM for final 4 h; series mostly up to 76.4 µM; activity change, negative = inhibition: at the top concentration
# Outline: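 Luminescence of Gaussia luciferase secreted into the medium (coelenterazine, 0.07x final, unlysed cells) was the read-out. Human SH-SY5Y neuroblastoma cells constitutively secreting untagged GLuc received compound for 19 h, then 100 nM thapsigargin for 4 h.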
Compound,Potency,"activity change, negative = inhibition [%]"
CCN(CC)C(=S)SSC(=S)N(CC)CC,28.2 µM (active),–
O=c1cc(N2CCOCC2)oc2c(-c3ccccc3)cccc12,inactive,–
O=C(O)c1cc(=O)c2c(OCC(O)COc3cccc4oc(C(=O)O)cc(=O)c34)cccc2o1,–,-18.5
C[C@H](Cc1ccc(O)c(O)c1)[C@@H](C)Cc1ccc(O)c(O)c1,35.5 µM (active),–

# Tested on: not listed separately
# Experiment: Confirmatory qHTS for small molecule stabilizers of the endoplasmic reticulum resident proteome: Secreted ER Calcium Modulated Protein (SERCaMP) assay (AID 1508628); further: nearly all actives have a fitted effect of over 40% in size; further: potency means the concentration at half of the fitted maximal effect;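 on activity change, negative = decrease: SH-SY5Y cells given compound 16 h then thapsigargin 100 nM for 4 h; on the % scale 0 is the no-effect control and ±100 the full control effect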
# Conditions: SERCaMP secreted luciferase ER calcium/proteostasis reporter; series mostly up to 76.3 µM; activity change, negative = decrease: at the top concentration
# Outline: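 We seeded SH-SY5Y-GLuc-SERCaMP cells, added compounds (three concentrations in the primary run, eleven up to 76.6 uM in confirmation), incubated 16 h, depleted ER calcium with thapsigargin, and read luciferase 4 h later.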
Compound,"activity change, negative = decrease [%]",Potency
CCN(CC)C(=S)SSC(=S)N(CC)CC,6.08,–
O=c1cc(N2CCOCC2)oc2c(-c3ccccc3)cccc12,–,inactive
O=C(O)c1cc(=O)c2c(OCC(O)COc3cccc4oc(C(=O)O)cc(=O)c34)cccc2o1,-0.733,–
C[C@H](Cc1ccc(O)c(O)c1)[C@@H](C)Cc1ccc(O)c(O)c1,–,7.94 µM (active)

# Tested on: not listed separately
# Experiment: Cell Viability qHTS for small molecule stabilizers of the endoplasmic reticulum resident proteome (AID 1508629);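 further: compound exposure about 46 h in total before the viability read; on the % scale 0 is the no-effect control and ±100 the full control effect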
# Conditions: cell viability counter-screen, 100 nM thapsigargin for final 4 h
# Excerpt: Assay Provider: Brandon K. Harvey Ph.D.
# National Institute on Drug Abuse, National Institutes of Health, Baltimore, MD
# Endoplasmic reticulum (ER) dysregulation is associated with human pathologies including neurodegenerative, cardiovascular, muscular, and diabetic conditions. Maintenance of ER calcium is critical for functions of the ER and its depletion can lead to loss of ER resident proteins, in a process termed exodosis. Therapeutic compounds capable of attenuating the redistribution of ER proteins under pathological conditions may slow or stop disease progression. To identify such compounds, we performed a quantitative high-throughput screen (qHTS) using the SERCaMP assay, which monitors secretion of ER resident proteins triggered by calcium depletion.
# SERCaMP was initially developed as a reporter of ER calcium homeostasis using a Gaussia luciferase with a modified signal peptide and carboxy-terminus (GLuc-SERCaMP), modifications that confer secretion of the reporter in response to ER calcium depletion (Henderson et al., 2014). The assay was used to screen 9,501 compounds, including a collection of drugs approved by the FDA (US), EMA (EU), NHI (Japan), and HC (Canada) regulatory agencies (Huang et al., 2011). Since the SERCaMP reporter reflects the exodosis phenomenon (Trychta et al., 2018a), compounds identified in the screen have the potential to prevent exodosis by different mechanisms such as stabilizing ER calcium or augmenting ERS retrieval.
# 1. Henderson, M.J., Wires, E.S., Trychta, K.A., Richie, C.T., and Harvey, B.K. (2014). SERCaMP: a carboxy-terminal protein modification that enables monitoring of ER calcium homeostasis. Mol Biol Cell 25, 2828-2839.
# 2. Huang, R., Southall, N., Wang, Y., Yasgar, A., Shinn, P., Jadhav, A., Nguyen, D.T., and Austin, C.P. (2011). The NCGC pharmaceutical collection: a comprehensive resource of clinically approved drugs enabling repurposing and chemical genomics. Sci Transl Med 3, 80ps16.
# 3. Trychta, K.A., Back, S., Henderson, M.J., and Harvey, B.K. (2018a). KDEL Receptors Are Differentially Regulated to Maintain the ER Proteome under Calcium Deficiency. Cell Rep 25, 1829-1840 e1826.
# SEQUENCE No. (1, 2, 3, etc.); […] (e.g., Cells, Incubation, Reagent, etc.); VALUE and DESCRIPTION.
# 1; Reagent; 5 uL; 1000 SH-SY5Y cells per wells
# 3; Compound; 23 nL; Control inhibitor / compound library
# 5; Reagent; 100 nM; Thapsigargin
# 7; Reagent; 5 uL; CellTiter-Glo (Promega)
# 8; Time; 10 min; room temperature
# 9; Detection; Luminescence; ViewLux imaging system
# NOTES (numbers refer to sequence above)
# 1; SH-SY5Y human neuroblastoma cells stably expressing GLuc-SERCaMP (SH-SY5Y-GLuc-ASARTDL) cells were seeded in 1,536 well white tissue culture treated plates (Corning, Cat# 7464) in DMEM-high glucose-sodium pyruvate (ThermoFisher Scientific, Cat #10569) supplemented with 10% bovine growth serum (Hyclone), 10 U/ml penicillin (Gibco), 10 ug/ml streptomycin (Gibco), and 20 mM HEPES.
# 2; Assay plates were incubated for 5 hr at 37C in a humidified incubator containing 5% CO2.
# 3; qHTS libraries (23 nl, final concentrations of 1.53 uM, 7.67 uM, 38.3 uM) or controls (neutral control: DMSO, positive control: dantrolene) were added using a Kalypsis pin-tool Robotic System equipped with 1536 pinheads.
# 4; Cells were then incubated for 42 hours at 37C, 5% CO2.
# 5; Thapsigargin was added at 100 nM to deplete ER calcium stores.
# 6; Cells were incubated for 4 hr (37C, 5% CO2).
# 7; Cell viability was measured using the CellTiter-Glo Luminescent Cell Viability Assay (Promega). Briefly, an equal volume of reagent was added to each well. Plates were rotated for 2 min.
# 8; Assay plates were incubated for 10 min at room temperature.
# 9; Luminescence was measured using a ViewLux CCD imaging system (Perkin Elmer) equipped with clear filters.
row,Compound,max response [%]
1,O=c1cc(N2CCOCC2)oc2c(-c3ccccc3)cccc12,-28.5
2,O=C(O)c1cc(=O)c2c(OCC(O)COc3cccc4oc(C(=O)O)cc(=O)c34)cccc2o1,17.9
3,C[C@H](Cc1ccc(O)c(O)c1)[C@@H](C)Cc1ccc(O)c(O)c1,-16.2

# Tested on: not listed separately
# Experiment: Primary qHTS for small molecule stabilizers of the endoplasmic reticulum resident proteome: Secreted ER Calcium Modulated Protein (SERCaMP) assay (AID 1508630); further: on the % scale 0 is the no-effect control and ±100 the full control effect
# Conditions: SH-SY5Y GLuc-SERCaMP (Gaussia luciferase released on ER calcium loss) secretion, thapsigargin, luminescence; series mostly up to 38.4 µM; activity change, negative = inhibition: at the top concentration
# Outline: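 GLuc-SERCaMP-expressing SH-SY5Y cells, pretreated 16 h with compound, are challenged with thapsigargin to empty ER calcium stores; after 4 h, coelenterazine is added directly to the medium and luminescence is imaged.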
Compound,"activity change, negative = inhibition",Potency
C[C@@H](c1ncncc1F)[C@](O)(Cn1cncn1)c1ccc(F)cc1F,68.4%,–
Cc1cccc(C#Cc2ccccc2)n1,–,inactive
CCOC(=O)C1=C(O)C(=O)N(Cc2ccccc2)C1,3.37%,–
O=C(CCc1ccc(O)cc1)c1c(O)cc(O)cc1O,0%,–
CCN(CC)C(=S)SSC(=S)N(CC)CC,-20.8%,–
COc1cc2c(cc1OC)C1CC(=O)C(CC(C)C)CN1CC2 (configuration not stated),43.9%,–
O=c1cc(N2CCOCC2)oc2c(-c3ccccc3)cccc12,1.07%,–
O=c1c(O)c(-c2cc(O)c(O)c(O)c2)oc2cc(O)cc(O)c12,–,inactive
NC(=NCc1ccccc1)NC(=O)c1nc(Cl)c(N)nc1N,–,inactive
NCCCCNCCCN,–,inactive
COc1ccccc1N1CCN(CCN(C(=O)C2CCCCC2)c2ccccn2)CC1,0%,–
CC1(C)NC(=O)N(c2ccc([N+](=O)[O-])c(C(F)(F)F)c2)C1=O,–,inactive
Oc1ccc(-c2nc(-c3ccc(F)cc3)c(-c3ccncc3)[nH]2)cc1,-13.5%,–
O=C(c1ccccc1)c1ccc2n1CCC2C(=O)O (configuration not stated),–,inactive
c1cnc2cc3c(cc2n1)C1CNCC3C1,93.2%,–
O=C(O)c1cc(=O)c2c(OCC(O)COc3cccc4oc(C(=O)O)cc(=O)c34)cccc2o1,48.4%,–
CN(C)CCCC1(c2ccc(F)cc2)OCc2cc(C#N)ccc21 (configuration not stated),89%,–
C[C@H](Cc1ccc(O)c(O)c1)[C@@H](C)Cc1ccc(O)c(O)c1,-64.5%,–
CC(=O)N1CCN(c2ccc(OC[C@H]3CO[C@](Cn4ccnc4)(c4ccc(Cl)cc4Cl)O3)cc2)CC1,-37%,–
O=C(O)c1cccnc1Nc1cccc(C(F)(F)F)c1,–,inactive
CN(C)C(=O)[C@H](O)[C@H](Cc1ccccc1)NC(=O)c1cc2cc(Cl)ccc2[nH]1,56.3%,–
Cc1cccc(-c2[nH]ncc2-c2ccc3ncccc3n2)n1,46.9%,–
Cc1cc(Cl)ccc1OCCCC(=O)NO,22.9%,–
C[C@@H](N)C1CCC(C(=O)Nc2ccncc2)CC1 (some centres not stated),–,inactive
NNc1nncc2ccccc12,–,inactive
CNC[C@H](O)c1ccc(O)c(O)c1,–,inactive
Clc1ccc2c(N3CCN(CCCN4CCN(c5ccnc6cc(Cl)ccc56)CC4)CC3)ccnc2c1,-14.5% [at 21.6 µM],–
CCOC(=O)C(C)Oc1cccc2c(=O)n(CC(=O)Nc3ccc4c(c3)OCCO4)ccc12 (configuration not stated),13.2%,–
Nc1nc(OCc2ccccc2)c2[nH]cnc2n1,-4.24%,–
Cc1c(OCC(F)(F)F)ccnc1CS(=O)c1nc2ccccc2[nH]1 (configuration not stated),–,inactive

# Tested on: not listed separately
# Experiment: A High-Content qHTS Against Drug Library for the Identification of Small Molecules that Inhibit DYT1 Early Onset Primary Dystonia-Associated Cell Pathology (AID 1645839; calls by dose curve; further: potency means the concentration at half of the fitted maximal effect)
# Conditions: HEK293 Flp-In EGFP-delE TorsinA, punctate imaging, 48 h; series mostly up to 46.1 µM; % pathology change, negative = correction: at the top concentration
# Outline: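 In this high-content image screen, delE TorsinA mislocalization in inducible Flp-In 293 cells is scored as %pathology, with cell count serving as the counterscreen. Compound exposure lasts 48 h under tetracycline induction in reduced-serum medium.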
Compound,"% pathology change, negative = correction",Potency
COc1ccc2cc([C@H](C)C(=O)O)ccc2c1,11.7%,–
CCN(CC)C(=S)SSC(=S)N(CC)CC,–,10 µM (active)
CC1(C)NC(=O)N(c2ccc([N+](=O)[O-])c(C(F)(F)F)c2)C1=O,0.616%,–
O=C(c1ccccc1)c1ccc2n1CCC2C(=O)O (configuration not stated),0.616%,–
c1cnc2cc3c(cc2n1)C1CNCC3C1,7.83%,–
O=C(O)c1cc(=O)c2c(OCC(O)COc3cccc4oc(C(=O)O)cc(=O)c34)cccc2o1,5.19%,–
O=C(O)c1cccnc1Nc1cccc(C(F)(F)F)c1,-7.25%,–
NNc1nncc2ccccc12,-23.1% [at 19.1 µM],–
CNC[C@H](O)c1ccc(O)c(O)c1,7.68% [at 19.1 µM],–
Cc1c(OCC(F)(F)F)ccnc1CS(=O)c1nc2ccccc2[nH]1 (configuration not stated),-3.32%,–

# Biological target: Cytochrome P450 2D6 (Homo sapiens) (UniProt P10635)
# Experiment: Cytochrome P450 family 2 subfamily D member 6 (CYP2D6) small molecule antagonists: luciferase biochemical (cell-free) qHTS assay (AID 1645840; active means well fitted curve in the direction sought with a large enough effect in the repeat runs; an effect the other way counts as inactive or inconclusive; further: nearly all actives have a fitted effect of over 55% in size; further: potency means the concentration at half of the fitted maximal effect; on activity change, negative = inhibition: on the % scale 0 is the no-effect control and ±100 the full control effect)
# Conditions: P450-Glo CYP2D6 enzyme, luciferin luminescence, 1 h; series mostly up to 57.4 µM; activity change, negative = inhibition: at the top concentration
# Outline: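 P450-Glo luminescent screen: recombinant CYP2D6 enzyme–proluciferin substrate mix preincubated with compound 10 min at room temperature, then NADPH regeneration added for 1 h at room temperature. Detection reagent added for 20 min; luciferin light read as relative luminescence units.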
# Sequence of Cytochrome P450 2D6 (Homo sapiens) (P10635 whole entry, looked up): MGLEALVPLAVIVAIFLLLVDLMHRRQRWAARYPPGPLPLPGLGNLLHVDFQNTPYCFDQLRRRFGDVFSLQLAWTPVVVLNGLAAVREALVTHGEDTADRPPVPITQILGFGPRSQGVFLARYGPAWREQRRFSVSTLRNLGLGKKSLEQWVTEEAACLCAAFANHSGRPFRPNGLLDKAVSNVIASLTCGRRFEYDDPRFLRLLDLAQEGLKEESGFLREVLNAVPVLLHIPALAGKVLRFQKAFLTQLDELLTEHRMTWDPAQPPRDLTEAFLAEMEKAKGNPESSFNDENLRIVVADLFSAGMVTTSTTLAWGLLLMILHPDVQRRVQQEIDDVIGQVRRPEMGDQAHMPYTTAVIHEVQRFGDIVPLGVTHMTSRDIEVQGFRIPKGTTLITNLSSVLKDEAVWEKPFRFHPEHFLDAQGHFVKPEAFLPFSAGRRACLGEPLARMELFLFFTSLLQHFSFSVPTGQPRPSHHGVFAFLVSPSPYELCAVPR
Compound,"activity change, negative = inhibition",Potency
C[C@@H](c1ncncc1F)[C@](O)(Cn1cncn1)c1ccc(F)cc1F,-15.9%,–
CCN(CC)C(=S)SSC(=S)N(CC)CC,–,inactive
Nc1nc(N)c(N=O)c(OCC2CCCCC2)n1,5.69%,–
NC(=NCc1ccccc1)NC(=O)c1nc(Cl)c(N)nc1N,–,5.35 µM (active)
CC1(C)NC(=O)N(c2ccc([N+](=O)[O-])c(C(F)(F)F)c2)C1=O,–,inactive
O=Nc1c(-c2c(O)[nH]c3cc(Br)ccc23)[nH]c2ccccc12,–,21.3 µM (active)
c1cnc2cc3c(cc2n1)C1CNCC3C1,5.46%,–
O=C(O)c1cc(=O)c2c(OCC(O)COc3cccc4oc(C(=O)O)cc(=O)c34)cccc2o1,8.42%,–
O=C(O)c1cccnc1Nc1cccc(C(F)(F)F)c1,0.792%,–
NNc1nncc2ccccc12,-7.93% [at 23.9 µM],–
Cc1c(OCC(F)(F)F)ccnc1CS(=O)c1nc2ccccc2[nH]1 (configuration not stated),–,389 nM (active) and 1.07 µM (active)
